Laboratory results taken from PubChem BioAssay AID1159580 (chemical genetic matrix, 2015).
Screen size: about 5,500 compounds; about 2,000 (36%) were called active. Inconclusive results (about 18%) are left out. Rule as the data show it: active = normalized growth mostly below about 0.91 (no sharp cut-off); inconclusive = no clear call, values can overlap the other calls; inactive = mostly above about 0.92. This is one part of the list.

Experiment: chemical genetic growth profiling, strain panel (AID 1159580);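 also: tested at 20 µM; growth read once vehicle control cultures reached saturation at 30 °C; 1 = growth at the plate median or of vehicle wells; lower values mean less growth of the strain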
Conditions: S. cerevisiae deletion strains, growth OD

Measured: normalized growth

O=C(/C=C/c1ccccc1)c1ccc(O)cc1O
active: locus YAL021C, strain ccr4, hits give low values 0.0748 | locus YAL026C, strain drs2, hits give low values 0.0615 | locus YAL030W, strain snc1, hits give low values 0.0587 | locus YBL061C, strain skt5, hits give low values 0.066 | locus YBR009C, strain hhf1, hits give low values 0.0651 | locus YBR023C, strain chs3, hits give low values 0.0637 | locus YBR171W, strain sec66, hits give low values 0.0801 | locus YBR231C, strain swc5, hits give low values 0.062 | locus YBR279W, strain paf1, hits give low values 0.0608 | locus YCL011C, strain gbp2, hits give low values 0.0582 | locus YCL016C, strain dcc1, hits give low values 0.0631 | locus YCL061C, strain MRC1, hits give low values 0.0667 | locus YCL069W, strain vba3, hits give low values 0.0608 | locus YCR088W, strain abp1, hits give low values 0.0623 | locus YDL005C, strain med2, hits give low values 0.0755 | locus YDL040C, strain nat1, hits give low values 0.0609 | locus YDR001C, strain nth1, hits give low values 0.0596 | locus YDR069C, strain doa4, hits give low values 0.0834 | locus YDR137W, strain rgp1, hits give low values 0.0879 | locus YDR159W, strain sac3, hits give low values 0.0941 | locus YDR195W, strain ref2 0.114 | locus YDR297W, strain sur2, hits give low values 0.0595 | locus YDR334W, strain swr1, hits give low values 0.0664 | locus YDR335W, strain msn5, hits give low values 0.0605 | locus YDR392W, strain spt3, hits give low values 0.0975 | locus YEL003W, strain gim4, hits give low values 0.0559 | locus YEL037C, strain rad23, hits give low values 0.059 | locus YEL061C, strain CIN8 (second series), hits give low values 0.0607 | locus YER015W, strain faa2, hits give low values 0.0634 | locus YER016W, strain bim1, hits give low values 0.0613 | locus YER111C, strain swi4, hits give low values 0.0739 | locus YER155C, strain BEM2 (second series), hits give low values 0.0936 | locus YFR010W, strain ubp6, hits give low values 0.0802 | locus YGL167C, strain pmr1, hits give low values 0.0759 | locus YGL173C, strain kem1, hits give low values 0.0714 | locus YGL227W, strain vid30, hits give low values 0.0642 | locus YGL240W, strain doc1, hits give low values 0.0905 | locus YGL253W, strain hxk2, hits give low values 0.054 | locus YHR013C, strain ard1, hits give low values 0.122 | locus YHR027C, strain rpn1, hits give low values 0.0687 | locus YHR030C, strain SLT2, hits give low values 0.101 | locus YHR079C, strain IRE1, hits give low values 0.113 | locus YHR142W, strain chs7, hits give low values 0.0687 | locus YJL092W, strain hpr5, hits give low values 0.0609 | locus YJL095W, strain BCK1 (second series), hits give low values 0.0568 | locus YJL095W, strain BCK1, hits give low values 0.131 | locus YJL115W, strain asf1, hits give low values 0.0751 | locus YJL129C, strain trk1, hits give low values 0.0857 | locus YJL154C, strain vps35, hits give low values 0.0627 | locus YJL164C, strain tpk1, hits give low values 0.0619 | locus YJL166W, strain qcr8, hits give low values 0.0694 | locus YJL187C, strain SWE1, hits give low values 0.0592 | locus YJR066W, strain TOR1, hits give low values 0.000815 | locus YKL160W, strain elf1, hits give low values 0.0634 | locus YKR026C, strain gcn3, hits give low values 0.0638 | locus YKR091W, strain srl3, hits give low values 0.0604 | locus YLL001W, strain dnm1, hits give low values 0.059 | locus YLL026W, hits give low values 0.0586 | locus YLL041C, strain sdh2, hits give low values 0.063 | locus YLR027C, strain aat2, hits give low values 0.0578 | locus YLR113W, strain HOG1, hits give low values 0.216 | locus YLR221C, strain rsa3, hits give low values 0.0573 | locus YLR258W, strain gsy2, hits give low values 0.0645 | locus YLR262C, strain YPT6 (second series), hits give low values 0.0856 | locus YLR320W, strain mms22, hits give low values 0.0956 | locus YLR342W, strain FKS1, hits give low values 0.064 | locus YLR357W, strain rsc2, hits give low values 0.137 | locus YLR370C, strain arc18, hits give low values 0.0633 | locus YLR384C, strain iki3, hits give low values 0.0625 | locus YML120C, strain ndi1, hits give low values 0.0602 | locus YMR058W, strain fet3, hits give low values 0.0605 | locus YMR125W, strain sto1, hits give low values 0.0837 | locus YMR129W, hits give low values 0.061 | locus YMR205C, strain PFK2, hits give low values 0.0908 | locus YMR231W, strain pep5, hits give low values 0.0723 | locus YNL071W, strain lat1, hits give low values 0.0616 | locus YNL183C, strain NPR1, hits give low values 0.000882 | locus YNL209W, strain ssb2, hits give low values 0.0674 | locus YNL248C, strain rpa49, hits give low values 0.0717 | locus YNL322C, strain KRE1 (second series), hits give low values 0.0685 | locus YNR049C, strain mso1, hits give low values 0.0592 | locus YOR001W, strain rrp6, hits give low values 0.0669 | locus YOR070C, strain gyp1, hits give low values 0.0587 | locus YOR080W, strain dia2, hits give low values 0.0676 | locus YOR083W, strain WHI5, hits give low values 0.0633 | locus YOR106W, strain vam3, hits give low values 0.0654 | locus YOR231W, strain MKK1, hits give low values 0.108 | locus YOR265W, strain rbl2, hits give low values 0.0582 | locus YOR270C, strain vph1, hits give low values 0.0904 | locus YOR290C, strain snf2, hits give low values 0.0728 | locus YPL051W, strain arl3, hits give low values 0.0614 | locus YPL078C, strain atp4, hits give low values 0.0665 | locus YPL106C, strain sse1, hits give low values 0.102 | locus YPL240C, strain hsp82, hits give low values 0.058 | locus YPL256C, strain CLN2, hits give low values 0.118
